Laboratory results from PubChem BioAssay (NCATS).
Results filed as inconclusive are left out. Calls of active or inactive are those of the source. The call rests on the fitted dose curve; in most records, active means well fitted cell-killing curve with a large enough effect; inconclusive means small, poorly fitted or top-dose-only effect, or effect the other way; inactive means no such curve, though single readings can be large or run the other way.

Experiment: Quantitative High-Throughput drug screen in 47 multiple myeloma cell lines against the NCATS MIPE library collection: UTMC2_PLB cell viability assay (AID 1919868); further: nearly all actives have a fitted effect of over 55% in size;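 on viability (% of DMSO control): 100% = DMSO-only wells and 0% = media-only wells without cells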
Settings: CellTiter-Glo ATP luminescence, 48 h; viability (% of DMSO control): at 45.8 µM (top of the series) unless noted
Summary of the method: (§1)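 ATP-based luminescence (CellTiter-Glo, 5 min RT incubation) quantified surviving cells following two days' treatment with MIPE 4.0 agents at 37 °C, 5% CO2.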
Potency means the concentration at half of the fitted maximal effect.

Q: For `COc1c(OCCCN2CCOCC2)ccc2c3n(c(=NC(=O)c4cnc(N)nc4)nc12)CCN3`, which Potency is on record?
A: The Potency was 0.115 µM (active).

Q: Which Potency does the source give for `Cc1cnc(-c2cnc(NCCNc3ccc(C#N)cn3)nc2-c2ccc(Cl)cc2Cl)[nH]1` here?
A: Its Potency is 13.2 µM (active).

Q: For `CCCn1c(=O)c2[nH]c(-c3cnn(Cc4cccc(C(F)(F)F)c4)c3)nc2n(CC)c1=O`, which “viability (% of DMSO control)” value is on record?
A: The value was 166% (inactive).

Experiment: Quantitative High-Throughput drug screen in 47 multiple myeloma cell lines against the NCATS MIPE library collection: PE2_PLB cell viability assay (AID 1919869); further: nearly all actives have a fitted effect of over 35% in size;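 on viability (% of control): 100% = DMSO-only wells and 0% = cell-free media-only wells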
Settings: PE2_PLB myeloma cells viability, ATP luminescence, 48 h; series mostly up to 45.8 µM; viability (% of control): at the top concentration
Summary of the method: as §1

Q: For `CC(C)(O)c1cc2nc(-c3cnc(N)nc3)nc(N3CCOCC3)c2s1`, which Potency is on record?
A: The Potency was 0.105 µM (active).

Q: With `Cc1[nH]c2ccccc2c1CCNCc1ccc(C=CC(=O)NO)cc1` as the molecule, how does the Potency read?
A: Its Potency is 0.0935 µM (active).

Q: For `CCNC(=O)Nc1ccc2ncc(Nc3ccc(C)cc3)nc2n1`, which Potency is on record?
A: The Potency was 3.72 µM (active).

Q: For `COc1cccc(Nc2c(C(N)=O)cnc3c(C)cc(S(=O)(=O)c4cccc(C(=O)N(C)C)c4)cc23)c1`, which “viability (% of control)” value is on record?
A: The value was 120% [at 23.2 µM] (inactive).

Q: With `Cc1cc(Nc2cc(N3CCN(C)CC3)nc(C=Cc3ccccc3)n2)n[nH]1` as the molecule, how does the Potency read?
A: The Potency was 13.6 µM (active).

Q: For `Nc1ccn([C@@H]2O[C@H](CO)[C@H](O)C2(F)F)c(=O)n1`, which Potency is on record?
A: The Potency was 0.332 µM (active).

Q: For `CN(C)c1nc(Cc2ccc(NC(=O)c3ccc4ccccc4c3)cc2)nc(Cl)c1CC(=O)O`, which “viability (% of control)” value is on record?
A: The value was 94.6% (inactive).

Q: Which “viability (% of control)” value does the source give for `Cc1ccc(CN2CCNCC2)cc1NC(=O)CNc1ccc(F)c(F)c1` here?
A: The value was 111% (inactive).

Q: Which Potency does the source give for `CCC1=C[C@@H]2CN(C1)Cc1c([nH]c3ccccc13)[C@@](C(=O)OC)(c1cc3c(cc1OC)N(C)[C@@H]1[C@@](O)(C(=O)OC)[C@H](OC(C)=O)[C@]4(CC)C=CCN5CC[C@]31[C@@H]54)C2` here?
A: The Potency was 0.0264 µM (active).

Q: With `CCCCN1CCC(CNC(=O)c2c3n(c4ccccc24)CCCO3)CC1` as the molecule, how does the Potency read?
A: The Potency was 11.8 µM (active).

Q: Which Potency does the source give for `O=C(CCCCCCC(=O)Nc1ccc([C@H]2O[C@@H](CSc3nc(-c4ccccc4)c(-c4ccccc4)o3)C[C@@H](c3ccc(CO)cc3)O2)cc1)NO` here?
A: The Potency was 14.8 µM (active).

Q: With `Nc1ccc(S(=O)(=O)Nc2ncccn2)cc1` as the molecule, how does the “viability (% of control)” value read?
A: The value was 117% (inactive).

Q: With `COc1cc2ncn(-c3cc(OCc4ccccc4C(F)(F)F)c(C(N)=O)s3)c2cc1OC` as the molecule, how does the Potency read?
A: The Potency was 18.7 µM (active).

Q: For `COc1cc2c(Oc3ccc4[nH]c(C)cc4c3F)ncnc2cc1OCCCN1CCCC1`, which Potency is on record?
A: The Potency was 13.2 µM (active).

Q: With `Cc1c(NC(=O)OC[C@@H]2COCCN2)cn2ncnc(Nc3ccc4c(cnn4Cc4cccc(F)c4)c3)c12` as the molecule, how does the Potency read?
A: Its Potency is 5.26 µM (active).

Q: Which Potency does the source give for `Cc1cnc(-c2cnc(NCCNc3ccc(C#N)cn3)nc2-c2ccc(Cl)cc2Cl)[nH]1` here?
A: The Potency was 23.5 µM (active).

Q: For `COc1cc(C(=O)NS(=O)(=O)c2ccccc2C)ccc1Cc1cn(C)c2ccc(NC(=O)OC3CCCC3)cc12`, which Potency is on record?
A: The Potency was 13.2 µM (active).

Q: Which Potency does the source give for `COC(=O)Nc1ccc(-c2nc(N3CCOCC3)c3cnn(C4CCN(Cc5cccnc5)CC4)c3n2)cc1` here?
A: The Potency was 0.0469 µM (active).

Q: With `COc1ccc2c(OCc3nnc4ccc(-c5ccccc5)nn34)ccnc2c1` as the molecule, how does the Potency read?
A: Its Potency is 1.87 µM (active).

Q: Which “viability (% of control)” value does the source give for `CCCn1c(=O)c2[nH]c(-c3cnn(Cc4cccc(C(F)(F)F)c4)c3)nc2n(CC)c1=O` here?
A: Its value is 101% (inactive).

Experiment: Quantitative High-Throughput drug screen in 47 multiple myeloma cell lines against the NCATS MIPE library collection: PCM6_Riken cell viability assay (AID 1919870); further: nearly all actives have a fitted effect of over 30% in size;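 on viability (% of control): 100% = DMSO-only wells and 0% = media-only wells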
Settings: CellTiter-Glo ATP, 48 h; series mostly up to 45.8 µM; viability (% of control): at the top concentration
Summary of the method: as §1

Q: For `CC(C)(O)c1cc2nc(-c3cnc(N)nc3)nc(N3CCOCC3)c2s1`, which Potency is on record?
A: The Potency was 0.743 µM (active).

Q: For `O=C(C=Cc1c(C(=O)O)[nH]c2cc(Cl)cc(Cl)c12)Nc1ccccc1`, which “viability (% of control)” value is on record?
A: The value was 107% (inactive).

Q: With `CN1CC[C@@H](c2c(O)cc(O)c3c(=O)cc(-c4ccccc4Cl)oc23)[C@@H](O)C1` as the molecule, how does the Potency read?
A: The Potency was 0.0833 µM (active).

Q: For `Cc1[nH]c2ccccc2c1CCNCc1ccc(C=CC(=O)NO)cc1`, which Potency is on record?
A: The Potency was 0.0662 µM (active).

Q: With `CCNC(=O)Nc1ccc2ncc(Nc3ccc(C)cc3)nc2n1` as the molecule, how does the Potency read?
A: The Potency was 0.935 µM (active).

Q: With `COc1cccc(Nc2c(C(N)=O)cnc3c(C)cc(S(=O)(=O)c4cccc(C(=O)N(C)C)c4)cc23)c1` as the molecule, how does the “viability (% of control)” value read?
A: Its value is 118% [at 23.2 µM] (inactive).

Q: Which Potency does the source give for `Cc1cc(Nc2cc(N3CCN(C)CC3)nc(C=Cc3ccccc3)n2)n[nH]1` here?
A: The Potency was 30.3 µM (active).

Q: With `CC(C)[C@H](C(=O)Nc1ccc(C(=O)NO)cc1)c1ccccc1` as the molecule, how does the Potency read?
A: The Potency was 0.935 µM (active).

Q: For `Nc1ccn([C@@H]2O[C@H](CO)[C@H](O)C2(F)F)c(=O)n1`, which Potency is on record?
A: The Potency was 1.87 µM (active).

Q: Which “viability (% of control)” value does the source give for `CN(C)c1nc(Cc2ccc(NC(=O)c3ccc4ccccc4c3)cc2)nc(Cl)c1CC(=O)O` here?
A: Its value is 107% (inactive).

Q: For `Cc1ccc(CN2CCNCC2)cc1NC(=O)CNc1ccc(F)c(F)c1`, which “viability (% of control)” value is on record?
A: The value was 120% (inactive).

Q: With `CCCCN1CCC(CNC(=O)c2c3n(c4ccccc24)CCCO3)CC1` as the molecule, how does the Potency read?
A: Its Potency is 3.32 µM (active).

Q: With `COC(=O)Nc1nc2ccc(C(=O)c3ccc(F)cc3)cc2[nH]1` as the molecule, how does the Potency read?
A: Its Potency is 0.743 µM (active).

Q: For `O=C(CCCCCCC(=O)Nc1ccc([C@H]2O[C@@H](CSc3nc(-c4ccccc4)c(-c4ccccc4)o3)C[C@@H](c3ccc(CO)cc3)O2)cc1)NO`, which Potency is on record?
A: Its Potency is 13.2 µM (active).

Q: Which “viability (% of control)” value does the source give for `Nc1ccc(S(=O)(=O)Nc2ncccn2)cc1` here?
A: Its value is 127% (inactive).

Q: Which Potency does the source give for `CC(=O)Nc1sc2c(c1-c1nc3ccccc3s1)CNC2` here?
A: The Potency was 14.8 µM (active).

Q: Which Potency does the source give for `COc1cc2ncn(-c3cc(OCc4ccccc4C(F)(F)F)c(C(N)=O)s3)c2cc1OC` here?
A: Its Potency is 5.9 µM (active).

Q: For `CC(O)C1C(=O)N2C(C(=O)O)=C(SC3CNC(C(=O)N(C)C)C3)C(C)C12` (centres undefined), which “viability (% of control)” value is on record?
A: The value was 80.7% (inactive).

Q: For `COc1cc2c(Oc3ccc4[nH]c(C)cc4c3F)ncnc2cc1OCCCN1CCCC1`, which Potency is on record?
A: The Potency was 2.35 µM (active).

Q: For `Cc1cn2c(-c3cn[nH]c3)cnc2c(Nc2ccc(C(=O)N3CCNCC3)cc2F)n1`, which Potency is on record?
A: Its Potency is 18.7 µM (active).

Q: Which Potency does the source give for `NCC(=O)Nc1ccc(-n2nc(C(F)(F)F)cc2-c2ccc3c(ccc4ccccc43)c2)cc1` here?
A: Its Potency is 20.9 µM (active).

Q: For `Cc1cnc(-c2cnc(NCCNc3ccc(C#N)cn3)nc2-c2ccc(Cl)cc2Cl)[nH]1`, which Potency is on record?
A: The Potency was 13.2 µM (active).

Q: With `COc1cc(C(=O)NS(=O)(=O)c2ccccc2C)ccc1Cc1cn(C)c2ccc(NC(=O)OC3CCCC3)cc12` as the molecule, how does the Potency read?
A: Its Potency is 13.2 µM (active).

Q: Which Potency does the source give for `COC(=O)Nc1ccc(-c2nc(N3CCOCC3)c3cnn(C4CCN(Cc5cccnc5)CC4)c3n2)cc1` here?
A: The Potency was 0.526 µM (active).

Q: Which “viability (% of control)” value does the source give for `COc1ccc2c(OCc3nnc4ccc(-c5ccccc5)nn34)ccnc2c1` here?
A: The value was 110% (inactive).

Q: With `CCCn1c(=O)c2[nH]c(-c3cnn(Cc4cccc(C(F)(F)F)c4)c3)nc2n(CC)c1=O` as the molecule, how does the “viability (% of control)” value read?
A: The value was 109% (inactive).
